PubChem BioAssay (EPA / NIEHS)
The source made the active and inactive calls. How the source made its calls: active means hit-call score of the fitted dose curve at least 0.9, where 1 is the maximum; inactive means score below 0.9.

How the values were obtained:
[1] = ATG_CRE_CIS: Attagene CIS-FACTORIAL HepG2 Assay for human cAMP Responsive Element (CRE) binding protein 3 (AID 2282926); details: HepG2 CRE cis-reporter, Attagene multiplexed mRNA; actives raise or lower the signal
Summary of the method: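 Readout: fluorescently labelled reporter transcripts resolved by capillary electrophoresis after RT-PCR, taken 24 h post-dosing in transfected HepG2. Endogenous transcription factor activity drives each cis-element reporter; gain or loss of signal fitted relative to DMSO control.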

[2] = target: CCAAT/enhancer-binding protein beta (Homo sapiens) (UniProt P17676); assay: ATG_C_EBP_CIS: Attagene CIS-FACTORIAL HepG2 Assay for human CCAAT/Enhancer Binding Protein (C/EBP) beta (AID 2282927); details: HepG2 Attagene cis-factorial transcription factor reporter; actives raise or lower the signal
Summary of the method: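 Endogenous C/EBPb-driven reporter transcripts measured in transfected human HepG2 cells at 24 h via RT-PCR and capillary electrophoresis of labelled fragments. Activity fitted in both directions relative to DMSO baseline.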

[3] = ATG_CMV_CIS: Attagene CIS-FACTORIAL HepG2 Assay for human CMV (Internal Marker) (AID 2282928); details: HepG2 CMV promoter reporter, transcription factor profiling; actives raise or lower the signal;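 further: endpoint acts as a background internal control marker rather than a target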
Summary of the method: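 Reporter transcripts from transfected HepG2 cells are isolated after 24 h of chemical dosing, reverse-transcribed and amplified. Fragments labeled with 6-FAM are cut with HpaI and quantified by capillary electrophoresis; DMSO defines baseline.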

[4] = ATG_DR4_LXR_CIS: Attagene CIS-FACTORIAL HepG2 Assay for human Liver X Receptor (LXR), DR4 submotif (AID 2282929); details: HepG2 Attagene DR4 cis-reporter, mRNA transcription; actives raise or lower the signal
Summary of the method: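 The endpoint is DR4-element-driven reporter transcripts after 24 h chemical exposure of transfected HepG2 cells. These were measured via RT-PCR and capillary electrophoresis, and gain or loss of signal was fitted relative to DMSO controls.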

[5] = target: Aryl hydrocarbon receptor (Homo sapiens) (UniProt P35869); assay: ATG_Ahr_CIS: Attagene CIS-FACTORIAL HepG2 Assay for human Aryl Hydrocarbon Receptor (Ahr) (AID 2282930); details: HepG2 AhR cis-factorial reporter transcription; actives raise or lower the signal
Summary of the method: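 Reporter mRNA levels, quantified by RT-PCR and fluorescent capillary electrophoresis, reflect endogenous AhR transcriptional activity in HepG2 cells carrying transfected cis-promoter reporter constructs. Readout at 24 h post-dose; gain or loss fitted against DMSO baseline.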

[6] = ATG_AP_1_CIS: Attagene CIS-FACTORIAL HepG2 Assay for human Activator Protein 1 (AP-1) (AID 2282931); details: HepG2 Attagene cis-factorial AP-1 reporter mRNA; actives raise or lower the signal
Summary of the method: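 Readout is reporter transcript level from endogenous transcription factor activity, quantified by RT-PCR with fluorescent primer extension and capillary electrophoresis. Transiently transfected HepG2 cells, 24 h exposure. Curves fitted both directions versus DMSO.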

[7] = ATG_AP_2_CIS: Attagene CIS-FACTORIAL HepG2 Assay for human Activator Protein 2 (AP-2) (AID 2282932); details: HepG2 AP-2 cis-reporter, Attagene transcription factor profiling; actives raise or lower the signal
Summary of the method: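 Transiently transfected HepG2 cells are exposed to chemical for 24 h. Reporter transcripts are then measured as fluorescence following RT-PCR and capillary separation, and gain- or loss-of-signal is fitted relative to DMSO.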

[8] = ATG_BRE_CIS: Attagene CIS-FACTORIAL HepG2 Assay for human Bone Morphogenetic Protein (BMP) Response Element (BRE) (AID 2282933); details: HepG2 BMP response element reporter, Attagene transcription factor profiling; actives raise or lower the signal
Summary of the method: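 After a 24 h chemical treatment, transiently transfected HepG2 cells were lysed for RNA; reporter transcripts were quantified by fluorescent RT-PCR and capillary electrophoresis, normalised to DMSO.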

[9] = ATG_E_Box_CIS: Attagene CIS-FACTORIAL HepG2 Assay for human Enhancer Box (E-box) (AID 2282936); details: HepG2 E-box cis-reporter transcription, actives raise or lower the signal
Summary of the method: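 Fluorescent reporter fragments separated by capillary electrophoresis gave the signal; mRNA came from HepG2 cells transfected with cis-element reporters and treated 24 h. Curves fitted bidirectionally relative to DMSO controls.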

[10] = ATG_M_61_CIS: Attagene CIS-FACTORIAL HepG2 Assay for M61 Transcription Factor (Internal Marker) (AID 2282937); details: HepG2 Attagene CIS-FACTORIAL M61 internal marker reporter; actives raise or lower the signal
Summary of the method: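 Readout is reporter mRNA by RT-PCR, fluorescent primer extension and capillary electrophoresis, with gain or loss fitted relative to DMSO. Transfected HepG2 cells carrying endogenous-TF-driven cis reporters were exposed to chemicals for 24 hours.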

[11] = ATG_EGR_CIS: Attagene CIS-FACTORIAL HepG2 Assay for human Early Growth Response 1 (EGR1) (AID 2282938); details: HepG2 Attagene CIS-FACTORIAL EGR reporter mRNA; actives raise or lower the signal
Summary of the method: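 After 24 h compound exposure, RNA from reporter-transfected HepG2 cells was reverse-transcribed, PCR-amplified, fluorescently labelled and resolved by capillary electrophoresis. EGR1 reporter transcript changes, up or down, were fitted against DMSO, reflecting endogenous transcription-factor activity.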

[12] = ATG_M_19_CIS: Attagene CIS-FACTORIAL HepG2 Assay for M19 Transcription Factor (Internal Marker) (AID 2282939); details: HepG2 Attagene CIS-FACTORIAL M19 internal marker reporter; actives raise or lower the signal
Summary of the method: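 In this multiplexed cell assay, transiently transfected HepG2 reporter units report endogenous transcription-factor activity; after 24 hours of treatment, labelled reporter cDNA fragments are quantified by capillary electrophoresis and fitted bidirectionally against DMSO.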

[13] = ATG_ERE_CIS: Attagene CIS-FACTORIAL HepG2 Assay for Estrogen Response Element (ERE) (AID 2282940); details: HepG2 ERE cis-reporter, Attagene RNA transcript; actives raise or lower the signal
Summary of the method: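 Measuring endogenous transcription factor output, the assay doses transfected HepG2 cells for 24 hours and quantifies reporter transcripts by fluorescent RT-PCR and capillary electrophoresis, with DMSO as baseline.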

[14] = target: Hepatocyte nuclear factor 3-beta (Homo sapiens) (UniProt Q9Y261); assay: ATG_FoxA2_CIS: Attagene CIS-FACTORIAL HepG2 Assay for human Forkhead box A2 (FOXA2) (AID 2282942); details: HepG2 cis-reporter transcription factor activity, 24 h; actives raise or lower the signal
Summary of the method: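 Endogenous transcription factor activity is captured via cis-element-driven reporter transcripts in transfected HepG2. Total RNA taken at 24 h post-dosing; labelled RT-PCR products resolved by capillary electrophoresis. Gain or loss fitted versus DMSO.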

[15] = ATG_FoxO_CIS: Attagene CIS-FACTORIAL HepG2 Assay for human Forkhead box O (FoxO) (AID 2282943); details: HepG2 Attagene cis-reporter, FoxO element, mRNA; actives raise or lower the signal
Summary of the method: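 Endogenous transcription factor activity read from multiplexed cis-promoter reporter transcripts in transiently transfected HepG2, 24 h after dosing. Reporter RNA measured via RT-PCR plus capillary electrophoresis of FAM-labeled products; gain or loss relative to DMSO.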

[16] = ATG_GLI_CIS: Attagene CIS-FACTORIAL HepG2 Assay for human Zinc Finger Protein GLI1 (AID 2282945); details: HepG2, Attagene cis-factorial reporter mRNA, GLI element; actives raise or lower the signal
Summary of the method: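 Bidirectional curve fits relative to DMSO, using reporter mRNA levels from RT-PCR plus capillary electrophoresis. Cells were HepG2 transiently carrying cis-regulated reporter constructs, harvested 24 h after dosing.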

[17] = target: Transcription factor E2F1 (Homo sapiens) (UniProt Q01094); assay: ATG_E2F_CIS: Attagene CIS-FACTORIAL HepG2 Assay for human E2F Transcription Factor 1 (AID 2282935); details: HepG2 Attagene cis-reporter, E2F reporter RNA transcripts; actives raise or lower the signal
Summary of the method: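 Fluorescent RT-PCR products, digested with HpaI for 2 h at 37 C, are separated by capillary electrophoresis. Source RNA comes from transfected HepG2 cultures treated for 24 h.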

[18] = ATG_GATA_CIS: Attagene CIS-FACTORIAL HepG2 Assay for human GATA Binding Protein (AID 2282944); details: HepG2 GATA cis-element reporter, Attagene multiplex mRNA; actives raise or lower the signal
Summary of the method: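 Measures endogenous transcription factor-driven reporter mRNA in HepG2 cells transiently carrying cis-regulated constructs. 24 h dosing; RNA via oligo(dT) reverse transcription, PCR, HpaI digestion, capillary electrophoresis; fitted relative to DMSO.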

[19] = ATG_Ets_CIS: Attagene CIS-FACTORIAL HepG2 Assay for human Erythroblast Transformation Specific (ETS) (AID 2282941); details: HepG2 ETS cis-reporter transcription, actives raise or lower the signal
Summary of the method: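 Bidirectional fit versus DMSO of reporter mRNA signal, detected by RT-PCR and capillary electrophoresis in HepG2 cells transiently transfected with cis-element reporters and dosed 24 h.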

[20] = target: Retinoic acid receptor alpha (Homo sapiens) (UniProt P10276); assay: ATG_DR5_RAR_CIS: Attagene CIS-FACTORIAL HepG2 Assay for human Retinoic Acid Receptor Alpha (RARE), DR5 submotif (AID 2282934); details: HepG2 Attagene cis-factorial RARE DR5 reporter, mRNA; actives raise or lower the signal
Summary of the method: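 Reporter transcripts from a DR5-regulated unit, measured via RT-PCR plus capillary electrophoresis, reflect endogenous RAR activity in transiently transfected human HepG2 liver cells. Exposure lasted 24 h; gain or loss of signal scored against DMSO.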

Measured: AC50

Chain of Transcription factor E2F1 (Homo sapiens) (Q01094 whole entry, looked up): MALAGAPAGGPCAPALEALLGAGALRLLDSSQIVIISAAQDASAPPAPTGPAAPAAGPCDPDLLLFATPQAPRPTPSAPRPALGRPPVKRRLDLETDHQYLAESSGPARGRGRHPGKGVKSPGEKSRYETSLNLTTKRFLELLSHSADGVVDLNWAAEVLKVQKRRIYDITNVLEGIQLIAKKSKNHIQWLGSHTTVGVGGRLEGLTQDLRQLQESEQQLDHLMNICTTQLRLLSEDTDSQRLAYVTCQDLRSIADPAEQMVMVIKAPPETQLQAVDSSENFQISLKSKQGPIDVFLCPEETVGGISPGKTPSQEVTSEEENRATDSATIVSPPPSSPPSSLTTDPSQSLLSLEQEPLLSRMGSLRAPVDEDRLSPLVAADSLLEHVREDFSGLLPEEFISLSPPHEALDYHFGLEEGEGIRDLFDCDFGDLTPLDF
Chain of Hepatocyte nuclear factor 3-beta (Homo sapiens) (Q9Y261 whole entry, looked up): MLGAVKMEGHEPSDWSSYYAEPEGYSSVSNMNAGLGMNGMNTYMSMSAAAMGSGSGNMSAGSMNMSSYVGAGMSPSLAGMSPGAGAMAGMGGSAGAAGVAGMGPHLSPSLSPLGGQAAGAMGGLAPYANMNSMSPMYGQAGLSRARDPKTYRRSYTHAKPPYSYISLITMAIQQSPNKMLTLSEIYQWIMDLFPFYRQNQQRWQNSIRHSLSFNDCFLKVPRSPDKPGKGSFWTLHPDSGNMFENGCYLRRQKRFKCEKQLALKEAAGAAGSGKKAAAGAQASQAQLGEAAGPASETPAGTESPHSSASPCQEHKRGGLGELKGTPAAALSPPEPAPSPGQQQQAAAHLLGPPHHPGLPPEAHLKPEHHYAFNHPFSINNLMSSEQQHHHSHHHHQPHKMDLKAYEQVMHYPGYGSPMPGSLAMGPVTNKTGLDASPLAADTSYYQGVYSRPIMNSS
Chain of Aryl hydrocarbon receptor (Homo sapiens) (P35869 whole entry, looked up): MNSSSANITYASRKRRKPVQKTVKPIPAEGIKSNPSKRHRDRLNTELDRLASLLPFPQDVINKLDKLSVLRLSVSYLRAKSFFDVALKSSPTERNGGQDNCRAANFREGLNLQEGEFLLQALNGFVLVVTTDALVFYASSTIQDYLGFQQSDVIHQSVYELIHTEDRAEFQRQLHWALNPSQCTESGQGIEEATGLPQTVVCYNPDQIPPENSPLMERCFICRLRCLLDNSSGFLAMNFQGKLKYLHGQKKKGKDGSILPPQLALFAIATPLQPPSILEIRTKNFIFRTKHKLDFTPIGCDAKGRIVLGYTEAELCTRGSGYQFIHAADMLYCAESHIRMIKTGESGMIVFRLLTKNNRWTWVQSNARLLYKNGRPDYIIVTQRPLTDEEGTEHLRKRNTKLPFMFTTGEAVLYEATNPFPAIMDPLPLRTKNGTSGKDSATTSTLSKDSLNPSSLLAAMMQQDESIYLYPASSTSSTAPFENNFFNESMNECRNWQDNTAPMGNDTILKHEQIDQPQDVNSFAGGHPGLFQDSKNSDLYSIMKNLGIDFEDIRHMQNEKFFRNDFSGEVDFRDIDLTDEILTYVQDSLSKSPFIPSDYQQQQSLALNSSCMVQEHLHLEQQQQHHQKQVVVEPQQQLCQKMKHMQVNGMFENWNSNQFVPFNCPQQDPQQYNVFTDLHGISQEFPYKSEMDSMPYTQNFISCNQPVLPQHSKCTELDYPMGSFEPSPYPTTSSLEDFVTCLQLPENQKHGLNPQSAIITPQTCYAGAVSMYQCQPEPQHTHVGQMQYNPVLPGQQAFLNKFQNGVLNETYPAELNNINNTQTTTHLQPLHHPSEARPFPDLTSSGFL
Chain of CCAAT/enhancer-binding protein beta (Homo sapiens) (P17676 whole entry, looked up, the tested form may be a part): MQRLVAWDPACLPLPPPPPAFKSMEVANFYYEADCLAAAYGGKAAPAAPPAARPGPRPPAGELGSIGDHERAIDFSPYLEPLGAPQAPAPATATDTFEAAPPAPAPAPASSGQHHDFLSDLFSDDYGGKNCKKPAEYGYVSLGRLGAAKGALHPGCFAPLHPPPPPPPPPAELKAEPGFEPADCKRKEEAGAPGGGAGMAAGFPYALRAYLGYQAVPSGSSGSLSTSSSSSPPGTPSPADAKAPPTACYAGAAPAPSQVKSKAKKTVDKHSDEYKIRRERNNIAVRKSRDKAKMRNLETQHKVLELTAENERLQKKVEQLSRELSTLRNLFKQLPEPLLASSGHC
Chain of Retinoic acid receptor alpha (Homo sapiens) (P10276 whole entry, looked up): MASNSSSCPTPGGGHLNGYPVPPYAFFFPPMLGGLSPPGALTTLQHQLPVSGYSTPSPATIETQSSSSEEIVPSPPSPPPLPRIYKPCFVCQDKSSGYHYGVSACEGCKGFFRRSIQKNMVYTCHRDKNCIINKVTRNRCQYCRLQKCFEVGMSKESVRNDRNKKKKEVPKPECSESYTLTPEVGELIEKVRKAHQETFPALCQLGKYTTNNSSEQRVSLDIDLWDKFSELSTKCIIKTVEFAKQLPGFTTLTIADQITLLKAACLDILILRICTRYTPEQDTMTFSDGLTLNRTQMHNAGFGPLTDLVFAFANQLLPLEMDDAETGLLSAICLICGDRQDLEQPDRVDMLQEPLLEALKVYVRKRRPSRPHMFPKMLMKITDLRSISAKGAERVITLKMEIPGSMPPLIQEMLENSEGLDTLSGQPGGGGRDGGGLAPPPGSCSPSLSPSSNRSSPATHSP

CCOC(=S)SSC(=S)OCC
not listed: [17] | [18] | [19] | [20]
inactive: all other assays above

OCc1cccnc1
not listed: [8] | [19] | [20]
inactive: all other assays above

C=CCOc1nc(OCC=C)nc(OCC=C)n1
active: [3] 42.9 µM
not listed: [11] | [13] | [17] | [20]
inactive: all other assays above

Cc1ccc(O)c(C(C)(C)C)c1
active: [4] 100 µM | [6] 100 µM | [12] 148 µM | [16] 173 µM
not listed: [13] | [14] | [17] | [20]
inactive: all other assays above

CCC(=O)/C=C/C1C(C)=CCCC1(C)C (centres undefined)
not listed: [8] | [13] | [20]
inactive: all other assays above

CC(CC(C)(C)C)CC(C)(C)CC(C)(C)C (centres undefined)
not listed: [9] | [13] | [20]
inactive: all other assays above

CC(=O)OCCC(C)CC(C)(C)C (centres undefined)
not listed: [17] | [19] | [20]
inactive: all other assays above

CCCCNC(=O)NS(=O)(=O)c1ccc(N)cc1
not listed: [8] | [13]
inactive: all other assays above
